How the values were obtained:
Conditions in all cases: concentration: 1 μM,replicates: in singlicate; n = 1
[1] = test system: JAK1(JH2domain-pseudokinase)
[2] = test system: JAK2(JH1domain-catalytic)
[3] = test system: JAK3(JH1domain-catalytic)
JNK1 = test system: T1, JNK1
T1 construct: gene MAPK8

JNK2 = test system: T2, JNK2
T2 construct: gene MAPK9

JNK3 = test system: T3, JNK3
T3 construct: gene MAPK10

KIT-autoinhibited = test system: KIT-autoinhibited
KIT = test system: KIT
LATS1 = test system: LATS1
LATS2 = test system: LATS2
LCK = test system: LCK
LIMK1 = test system: LIMK1
LIMK2 = test system: LIMK2
LKB1 = test system: T4, LKB1
T4 construct: gene STK11

LOK = test system: T5, LOK
T5 construct: gene STK10

LRRK2 = test system: LRRK2
LTK = test system: LTK
LYN = test system: LYN
LZK = test system: T6, LZK
T6 construct: gene MAP3K13

MAK = test system: MAK
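Also: KINOMEscan kinase panel screen.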

SMILES | %Inh [1] [%] | %Inh [2] [%] | %Inh [3] [%] | %Inh (JNK1) [%] | %Inh (JNK2) [%] | %Inh (JNK3) [%] | %Inh (KIT-autoinhibited) [%] | %Inh (KIT) [%] | %Inh (LATS1) [%] | %Inh (LATS2) [%] | %Inh (LCK) [%] | %Inh (LIMK1) [%] | %Inh (LIMK2) [%] | %Inh (LKB1) [%] | %Inh (LOK) [%] | %Inh (LRRK2) [%] | %Inh (LTK) [%] | %Inh (LYN) [%] | %Inh (LZK) [%] | %Inh (MAK) [%]
O=C(Nc1cccc(Oc2ccc3nccn3n2)c1)Nc1cccc(C(F)(F)F)c1 | 0 | 9 | 25 | 0 | 0 | 0 | 68 | 100 | 0 | 0 | 71 | 0 | 25 | 0 | 64 | 21 | 0 | 42 | 0 | 38
Cc1cccc2c(-c3ccncc3)c(-c3ccc(F)cc3)nn12.Cl [GW461487] | 19 | 0 | 0 | 48 | 90 | 94 | 0 | 4 | 0 | 13 | 19 | 0 | 4 | 4 | 0 | 26 | 100 | 0 | 5 | 26
COC(=O)Nc1nc2cc(Oc3ccc(NC(=O)Nc4cc(C(F)(F)F)ccc4Cl)cc3)ccc2[nH]1.Cl [GW697465] | 0 | 25 | 0 | 20 | 61 | 8 | 0 | 100 | 100 | 0 | 98.9 | 11 | 0 | 14 | 99.7 | 11 | 36 | 75 | 44 | 20
NC(=O)c1ccc(-c2cc3ncnc(SCC(=O)O)c3s2)cc1 | 50 | 0 | 22 | 22 | 0 | 0 | 22 | 68 | 0 | 0 | 2 | 0 | 21 | 18 | 0 | 11 | 0 | 23 | 2 | 45
CS(=O)(=O)c1cccc(CNc2nc(Nc3ccc4c(c3)[C@@H]3C[C@@H]4CNC3=O)ncc2C(F)(F)F)c1 | 91.1 | 98.4 | 100 | 38 | 30 | 46 | 39 | 42 | 24 | 45 | 0 | 0 | 0 | 12 | 81 | 72 | 5 | 25 | 0 | 0
CCn1c(-c2nonc2N)nc2cncc(CNC3CCNCC3)c21.Cl [SB-747651] | 0 | 19 | 0 | 25 | 6 | 3 | 0 | 0 | 0 | 53 | 0 | 14 | 13 | 0 | 0 | 43 | 25 | 0 | 8 | 29
COC(=O)c1cccc(NC(=O)NC2CCN(c3ccnc(NCc4ccc(F)cc4)n3)CC2)c1 [GSK1379860] | 0 | 6 | 0 | 7 | 23 | 3 | 0 | 7 | 0 | 0 | 4 | 4 | 0 | 0 | 0 | 8 | 0 | 0 | 0 | 28
COc1cc2ncn(-c3cc(OCC4CCCCC4)c(C(N)=O)s3)c2cc1OC [GSK204559] | 0 | 0 | 0 | 20 | 27 | 19 | 0 | 31 | 0 | 7 | 37 | 2 | 13 | 0 | 63 | 20 | 10 | 0 | 0 | 18
Cc1ccn2nc(-c3ccc(F)cc3)c(-c3ccncc3)c2c1.Cl [GW457859] | 75 | 50 | 0 | 43 | 91.4 | 93.4 | 0 | 26 | 2 | 0 | 12 | 0 | 0 | 10 | 0 | 0 | 0 | 0 | 44 | 17
C[C@@H](Oc1cc(-n2cnc3cc(-c4ccncc4)ccc32)sc1C(N)=O)c1ccccc1Cl [GSK479719] | 0 | 58 | 48 | 7 | 10 | 11 | 0 | 64 | 10 | 0 | 54 | 31 | 0 | 0 | 99.8 | 4 | 0 | 0 | 0 | 0

Reference: publication PMC5540273 (PLoS ONE, 2017)
